# Laboratory results: ChEMBL document CHEMBL1961873, “Compounds: GSK PKIS; Assays: Nanosyn kinase panel” (2012)
# Assays:
# [1] = molecular target: Protein kinase C gamma type (Homo sapiens) (UniProt P05129); settings: at 1 µM;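 further: each value is an averaged percent inhibition of the enzyme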
# [2] = molecular target: T1, Protein kinase C iota type (Homo sapiens) (UniProt P41743); settings: at 0.1 µM
# T1 sequence (whole entry): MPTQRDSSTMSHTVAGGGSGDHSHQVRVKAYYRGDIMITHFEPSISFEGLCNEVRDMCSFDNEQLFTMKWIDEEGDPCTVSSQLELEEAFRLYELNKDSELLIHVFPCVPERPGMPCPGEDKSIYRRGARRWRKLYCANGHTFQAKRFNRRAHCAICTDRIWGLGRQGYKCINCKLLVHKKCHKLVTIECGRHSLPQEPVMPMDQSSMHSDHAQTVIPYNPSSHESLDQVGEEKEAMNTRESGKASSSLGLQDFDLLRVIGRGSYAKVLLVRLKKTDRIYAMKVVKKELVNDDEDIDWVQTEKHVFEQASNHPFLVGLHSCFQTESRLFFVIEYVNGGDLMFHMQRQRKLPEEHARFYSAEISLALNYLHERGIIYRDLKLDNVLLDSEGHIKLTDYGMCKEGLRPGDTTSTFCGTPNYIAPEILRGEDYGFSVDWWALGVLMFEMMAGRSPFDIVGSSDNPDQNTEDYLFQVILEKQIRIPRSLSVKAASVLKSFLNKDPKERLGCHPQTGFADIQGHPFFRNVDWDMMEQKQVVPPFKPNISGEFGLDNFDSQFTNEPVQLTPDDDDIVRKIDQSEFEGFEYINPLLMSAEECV
# [3] = molecular target: T1, Protein kinase C iota type (Homo sapiens); settings: at 1 µM
# [4] = molecular target: Protein kinase C theta type (Homo sapiens) (UniProt Q04759); settings: at 0.1 µM
# [5] = molecular target: Protein kinase C theta type (Homo sapiens) (UniProt Q04759); settings: at 1 µM
# [6] = molecular target: Protein kinase C beta type (Homo sapiens) (UniProt P05771); settings: at 0.1 µM
# [7] = molecular target: Protein kinase C beta type (Homo sapiens) (UniProt P05771); settings: at 1 µM
# [8] = molecular target: T2, Serine/threonine-protein kinase D1 (Homo sapiens) (UniProt Q15139); settings: at 0.1 µM
# T2 sequence (whole entry): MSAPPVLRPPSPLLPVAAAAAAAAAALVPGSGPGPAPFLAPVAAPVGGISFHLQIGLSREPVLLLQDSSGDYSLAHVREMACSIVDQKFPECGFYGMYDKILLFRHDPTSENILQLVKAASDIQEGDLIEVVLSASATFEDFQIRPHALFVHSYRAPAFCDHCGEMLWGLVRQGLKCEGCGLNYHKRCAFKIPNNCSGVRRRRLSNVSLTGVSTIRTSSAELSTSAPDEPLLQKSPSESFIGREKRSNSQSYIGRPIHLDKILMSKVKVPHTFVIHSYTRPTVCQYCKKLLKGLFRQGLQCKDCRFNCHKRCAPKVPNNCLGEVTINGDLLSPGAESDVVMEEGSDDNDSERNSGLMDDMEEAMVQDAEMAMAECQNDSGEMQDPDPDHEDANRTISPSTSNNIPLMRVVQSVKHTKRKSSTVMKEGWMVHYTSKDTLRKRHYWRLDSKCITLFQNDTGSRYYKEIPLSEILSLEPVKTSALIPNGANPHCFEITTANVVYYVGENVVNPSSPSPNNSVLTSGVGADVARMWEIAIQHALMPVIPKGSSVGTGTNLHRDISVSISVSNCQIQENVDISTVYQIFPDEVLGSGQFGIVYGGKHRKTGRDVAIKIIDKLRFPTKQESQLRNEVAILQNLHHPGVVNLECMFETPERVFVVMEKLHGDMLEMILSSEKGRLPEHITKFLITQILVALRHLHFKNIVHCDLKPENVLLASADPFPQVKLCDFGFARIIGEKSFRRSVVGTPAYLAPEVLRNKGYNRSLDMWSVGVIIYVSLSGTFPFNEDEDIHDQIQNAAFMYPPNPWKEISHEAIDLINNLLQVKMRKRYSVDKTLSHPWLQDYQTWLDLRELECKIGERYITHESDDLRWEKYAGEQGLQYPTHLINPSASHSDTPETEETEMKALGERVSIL
# [9] = molecular target: T2, Serine/threonine-protein kinase D1 (Homo sapiens); settings: at 1 µM
# [10] = molecular target: T3, Serine/threonine-protein kinase D2 (Homo sapiens) (UniProt Q9BZL6); settings: at 0.1 µM
# T3 sequence (whole entry): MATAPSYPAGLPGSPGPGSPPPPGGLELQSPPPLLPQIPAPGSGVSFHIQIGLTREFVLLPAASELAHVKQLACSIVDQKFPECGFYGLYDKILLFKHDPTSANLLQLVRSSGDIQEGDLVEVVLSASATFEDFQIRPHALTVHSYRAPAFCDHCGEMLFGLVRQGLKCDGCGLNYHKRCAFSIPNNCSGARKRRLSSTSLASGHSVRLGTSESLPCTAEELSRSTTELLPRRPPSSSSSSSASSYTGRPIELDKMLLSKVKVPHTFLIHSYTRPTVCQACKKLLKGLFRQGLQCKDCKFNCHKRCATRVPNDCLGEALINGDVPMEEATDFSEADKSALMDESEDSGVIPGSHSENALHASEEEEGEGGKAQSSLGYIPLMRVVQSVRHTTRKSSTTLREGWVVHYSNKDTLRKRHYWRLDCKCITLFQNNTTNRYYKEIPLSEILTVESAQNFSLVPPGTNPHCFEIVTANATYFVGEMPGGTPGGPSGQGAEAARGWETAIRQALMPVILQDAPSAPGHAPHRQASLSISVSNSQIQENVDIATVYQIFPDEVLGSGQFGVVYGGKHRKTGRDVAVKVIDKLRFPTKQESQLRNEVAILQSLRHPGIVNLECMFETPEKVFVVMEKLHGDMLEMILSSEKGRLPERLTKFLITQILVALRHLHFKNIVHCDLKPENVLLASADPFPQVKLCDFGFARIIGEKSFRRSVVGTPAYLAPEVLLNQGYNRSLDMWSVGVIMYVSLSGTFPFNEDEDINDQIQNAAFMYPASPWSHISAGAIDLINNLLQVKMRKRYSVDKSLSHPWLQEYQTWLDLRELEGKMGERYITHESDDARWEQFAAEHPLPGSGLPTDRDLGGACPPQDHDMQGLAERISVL
# [11] = molecular target: T3, Serine/threonine-protein kinase D2 (Homo sapiens); settings: at 1 µM
# [12] = molecular target: T4, Serine/threonine-protein kinase D3 (Homo sapiens) (UniProt O94806); settings: at 0.1 µM
# T4 sequence (whole entry): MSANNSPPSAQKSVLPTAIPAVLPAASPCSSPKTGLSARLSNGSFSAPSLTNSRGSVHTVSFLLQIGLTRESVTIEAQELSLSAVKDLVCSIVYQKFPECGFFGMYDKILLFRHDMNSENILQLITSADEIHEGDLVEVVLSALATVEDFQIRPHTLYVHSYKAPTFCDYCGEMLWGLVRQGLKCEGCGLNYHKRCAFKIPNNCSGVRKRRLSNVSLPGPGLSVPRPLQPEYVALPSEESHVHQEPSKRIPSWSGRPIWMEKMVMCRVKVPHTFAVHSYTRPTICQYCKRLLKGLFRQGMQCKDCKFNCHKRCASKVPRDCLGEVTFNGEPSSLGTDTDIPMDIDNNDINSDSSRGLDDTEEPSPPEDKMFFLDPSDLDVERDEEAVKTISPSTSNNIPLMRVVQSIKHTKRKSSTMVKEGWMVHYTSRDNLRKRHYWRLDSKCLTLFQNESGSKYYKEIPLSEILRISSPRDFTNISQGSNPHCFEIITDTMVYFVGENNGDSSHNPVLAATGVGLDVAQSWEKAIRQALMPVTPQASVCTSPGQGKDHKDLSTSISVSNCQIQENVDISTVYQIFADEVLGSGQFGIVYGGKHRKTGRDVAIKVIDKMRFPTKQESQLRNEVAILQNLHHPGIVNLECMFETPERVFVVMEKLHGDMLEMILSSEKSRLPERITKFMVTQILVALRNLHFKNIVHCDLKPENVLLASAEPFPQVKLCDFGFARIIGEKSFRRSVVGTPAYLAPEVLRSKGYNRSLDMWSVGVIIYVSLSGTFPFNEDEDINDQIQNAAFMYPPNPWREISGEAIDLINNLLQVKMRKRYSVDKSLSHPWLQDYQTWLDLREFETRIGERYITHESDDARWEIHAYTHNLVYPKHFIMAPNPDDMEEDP
# [13] = molecular target: T4, Serine/threonine-protein kinase D3 (Homo sapiens); settings: at 1 µM
# [14] = molecular target: T5, cGMP-dependent protein kinase 1 (Homo sapiens) (UniProt Q13976); settings: at 0.1 µM
# T5 sequence (whole entry): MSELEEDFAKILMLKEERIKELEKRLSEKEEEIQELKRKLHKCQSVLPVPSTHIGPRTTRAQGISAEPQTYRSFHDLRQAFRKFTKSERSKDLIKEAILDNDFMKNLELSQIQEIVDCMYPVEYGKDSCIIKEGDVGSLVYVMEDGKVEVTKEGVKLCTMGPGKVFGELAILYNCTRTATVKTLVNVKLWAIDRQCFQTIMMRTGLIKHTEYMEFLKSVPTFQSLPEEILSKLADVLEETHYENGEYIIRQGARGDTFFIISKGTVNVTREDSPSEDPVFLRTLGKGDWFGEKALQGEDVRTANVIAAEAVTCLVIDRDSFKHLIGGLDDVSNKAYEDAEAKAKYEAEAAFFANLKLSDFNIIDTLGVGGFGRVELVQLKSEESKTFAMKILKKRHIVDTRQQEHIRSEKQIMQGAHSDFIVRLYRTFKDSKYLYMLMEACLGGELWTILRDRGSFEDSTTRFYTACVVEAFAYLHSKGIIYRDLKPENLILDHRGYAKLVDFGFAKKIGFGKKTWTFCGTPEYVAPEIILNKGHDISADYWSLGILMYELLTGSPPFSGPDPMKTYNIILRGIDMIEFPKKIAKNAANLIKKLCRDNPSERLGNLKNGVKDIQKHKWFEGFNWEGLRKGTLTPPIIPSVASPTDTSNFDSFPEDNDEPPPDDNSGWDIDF
# [15] = molecular target: T5, cGMP-dependent protein kinase 1 (Homo sapiens); settings: at 1 µM
# [16] = molecular target: T6, cGMP-dependent protein kinase 2 (Homo sapiens) (UniProt Q13237); settings: at 0.1 µM
# T6 sequence (whole entry): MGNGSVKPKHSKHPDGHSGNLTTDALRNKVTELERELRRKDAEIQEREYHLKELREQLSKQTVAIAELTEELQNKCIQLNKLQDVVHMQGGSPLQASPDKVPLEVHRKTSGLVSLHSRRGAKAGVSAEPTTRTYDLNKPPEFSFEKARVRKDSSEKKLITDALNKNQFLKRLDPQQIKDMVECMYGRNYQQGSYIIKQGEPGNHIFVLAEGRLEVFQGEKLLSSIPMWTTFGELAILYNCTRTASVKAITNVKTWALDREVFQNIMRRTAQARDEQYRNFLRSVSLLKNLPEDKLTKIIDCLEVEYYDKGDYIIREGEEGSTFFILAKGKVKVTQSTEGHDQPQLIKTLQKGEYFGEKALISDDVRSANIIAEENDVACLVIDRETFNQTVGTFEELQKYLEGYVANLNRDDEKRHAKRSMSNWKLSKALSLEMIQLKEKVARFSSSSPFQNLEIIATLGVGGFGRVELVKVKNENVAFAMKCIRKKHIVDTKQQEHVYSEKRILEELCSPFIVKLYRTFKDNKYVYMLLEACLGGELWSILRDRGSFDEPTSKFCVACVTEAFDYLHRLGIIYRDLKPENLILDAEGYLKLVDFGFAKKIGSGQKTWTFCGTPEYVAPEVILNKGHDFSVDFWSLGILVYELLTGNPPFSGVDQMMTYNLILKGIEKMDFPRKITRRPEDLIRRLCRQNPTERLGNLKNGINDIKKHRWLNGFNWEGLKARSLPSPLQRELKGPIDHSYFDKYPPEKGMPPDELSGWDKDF
# [17] = molecular target: T6, cGMP-dependent protein kinase 2 (Homo sapiens); settings: at 1 µM
# [18] = molecular target: T7, cAMP-dependent protein kinase catalytic subunit PRKX (Homo sapiens) (UniProt P51817); settings: at 0.1 µM
# T7 sequence (whole entry): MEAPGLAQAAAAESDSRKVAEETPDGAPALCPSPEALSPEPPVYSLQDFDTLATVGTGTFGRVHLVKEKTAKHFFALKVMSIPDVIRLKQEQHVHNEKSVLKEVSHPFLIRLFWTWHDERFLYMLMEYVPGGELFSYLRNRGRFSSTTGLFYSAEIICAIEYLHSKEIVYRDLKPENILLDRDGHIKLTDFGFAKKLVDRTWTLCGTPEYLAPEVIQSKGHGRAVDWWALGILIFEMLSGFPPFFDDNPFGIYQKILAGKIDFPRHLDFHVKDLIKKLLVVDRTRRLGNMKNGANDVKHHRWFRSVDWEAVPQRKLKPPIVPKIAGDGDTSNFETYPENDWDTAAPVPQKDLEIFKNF
# [19] = molecular target: T7, cAMP-dependent protein kinase catalytic subunit PRKX (Homo sapiens); settings: at 1 µM
# [20] = molecular target: Rho-associated protein kinase 1 (Homo sapiens) (UniProt Q13464); settings: at 0.1 µM;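 further: values are mean percent inhibition of ROCK1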
# Rho-associated protein kinase 1 (Homo sapiens), sequence (Q13464 2-1354 limits assumed): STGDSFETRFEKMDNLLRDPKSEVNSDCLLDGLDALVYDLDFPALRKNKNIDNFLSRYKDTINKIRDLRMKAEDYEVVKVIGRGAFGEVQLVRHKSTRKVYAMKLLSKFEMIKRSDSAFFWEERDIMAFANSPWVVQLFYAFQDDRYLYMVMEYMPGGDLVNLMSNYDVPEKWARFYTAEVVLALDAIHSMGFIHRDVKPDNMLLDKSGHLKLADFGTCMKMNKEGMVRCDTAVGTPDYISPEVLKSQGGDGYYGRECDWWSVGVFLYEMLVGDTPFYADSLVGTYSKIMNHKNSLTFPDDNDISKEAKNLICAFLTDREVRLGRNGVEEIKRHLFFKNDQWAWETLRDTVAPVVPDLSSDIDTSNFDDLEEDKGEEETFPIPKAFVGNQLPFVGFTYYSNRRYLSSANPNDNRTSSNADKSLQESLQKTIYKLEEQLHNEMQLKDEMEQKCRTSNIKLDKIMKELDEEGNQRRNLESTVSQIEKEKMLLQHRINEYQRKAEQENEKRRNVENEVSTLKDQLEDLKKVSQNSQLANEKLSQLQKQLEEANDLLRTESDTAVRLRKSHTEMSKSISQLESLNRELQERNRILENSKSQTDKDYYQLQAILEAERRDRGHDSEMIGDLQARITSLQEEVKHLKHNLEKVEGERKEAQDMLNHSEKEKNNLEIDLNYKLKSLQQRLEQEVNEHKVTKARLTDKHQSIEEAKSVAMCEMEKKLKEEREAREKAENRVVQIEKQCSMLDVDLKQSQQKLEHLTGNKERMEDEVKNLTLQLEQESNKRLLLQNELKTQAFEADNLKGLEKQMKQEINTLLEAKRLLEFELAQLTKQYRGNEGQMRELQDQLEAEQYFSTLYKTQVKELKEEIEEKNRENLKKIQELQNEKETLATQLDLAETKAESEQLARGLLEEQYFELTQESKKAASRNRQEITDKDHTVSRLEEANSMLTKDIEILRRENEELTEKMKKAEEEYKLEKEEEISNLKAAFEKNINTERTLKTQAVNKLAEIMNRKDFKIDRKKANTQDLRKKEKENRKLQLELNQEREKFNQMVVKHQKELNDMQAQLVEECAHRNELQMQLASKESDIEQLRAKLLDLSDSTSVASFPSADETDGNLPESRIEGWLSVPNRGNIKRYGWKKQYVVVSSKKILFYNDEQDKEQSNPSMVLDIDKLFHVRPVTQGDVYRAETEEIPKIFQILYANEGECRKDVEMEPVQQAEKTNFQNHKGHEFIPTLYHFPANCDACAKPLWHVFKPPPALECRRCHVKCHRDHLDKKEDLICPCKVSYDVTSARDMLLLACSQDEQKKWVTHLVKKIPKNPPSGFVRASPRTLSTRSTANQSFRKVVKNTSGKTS
# Protein kinase C beta type (Homo sapiens), sequence (P05771 2-671 limits assumed): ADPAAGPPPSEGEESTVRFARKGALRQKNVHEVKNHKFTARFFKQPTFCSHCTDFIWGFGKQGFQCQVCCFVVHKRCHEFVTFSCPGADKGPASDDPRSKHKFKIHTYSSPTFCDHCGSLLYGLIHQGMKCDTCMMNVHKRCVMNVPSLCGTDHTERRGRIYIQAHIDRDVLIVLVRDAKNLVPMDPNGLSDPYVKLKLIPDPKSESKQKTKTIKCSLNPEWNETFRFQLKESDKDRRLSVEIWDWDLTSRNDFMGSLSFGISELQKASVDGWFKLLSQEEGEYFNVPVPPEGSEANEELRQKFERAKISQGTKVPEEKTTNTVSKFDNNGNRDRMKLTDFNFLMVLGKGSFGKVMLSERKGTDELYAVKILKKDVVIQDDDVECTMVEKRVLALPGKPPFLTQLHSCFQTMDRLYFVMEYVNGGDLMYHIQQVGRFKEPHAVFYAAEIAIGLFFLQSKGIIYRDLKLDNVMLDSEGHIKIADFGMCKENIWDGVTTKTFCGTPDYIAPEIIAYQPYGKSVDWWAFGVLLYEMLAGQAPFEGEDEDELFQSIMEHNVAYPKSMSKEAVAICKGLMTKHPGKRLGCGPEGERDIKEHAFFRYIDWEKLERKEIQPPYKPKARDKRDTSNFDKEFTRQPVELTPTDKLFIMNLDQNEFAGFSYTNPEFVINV
# Protein kinase C theta type (Homo sapiens), sequence (Q04759 whole entry, looked up): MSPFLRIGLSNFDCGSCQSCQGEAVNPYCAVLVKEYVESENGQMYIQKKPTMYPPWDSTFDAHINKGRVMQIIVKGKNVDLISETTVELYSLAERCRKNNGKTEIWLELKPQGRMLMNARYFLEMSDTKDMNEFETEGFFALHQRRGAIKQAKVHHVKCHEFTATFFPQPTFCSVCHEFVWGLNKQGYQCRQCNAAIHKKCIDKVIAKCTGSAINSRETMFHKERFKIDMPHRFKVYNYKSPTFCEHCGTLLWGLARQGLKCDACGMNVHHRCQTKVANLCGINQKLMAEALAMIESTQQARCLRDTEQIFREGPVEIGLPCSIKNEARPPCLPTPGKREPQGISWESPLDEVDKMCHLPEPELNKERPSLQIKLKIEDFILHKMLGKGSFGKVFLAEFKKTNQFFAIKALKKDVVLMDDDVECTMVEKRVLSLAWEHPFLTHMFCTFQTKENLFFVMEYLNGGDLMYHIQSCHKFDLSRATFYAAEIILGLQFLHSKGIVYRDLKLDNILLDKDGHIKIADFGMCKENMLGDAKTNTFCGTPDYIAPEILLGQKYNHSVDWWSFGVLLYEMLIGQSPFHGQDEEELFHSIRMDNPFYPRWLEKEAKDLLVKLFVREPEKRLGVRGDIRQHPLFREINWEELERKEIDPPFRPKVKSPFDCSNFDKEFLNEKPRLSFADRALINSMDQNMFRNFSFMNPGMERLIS
SMILES,inhibition [1] [%],inhibition [2] [%],inhibition [3] [%],inhibition [4] [%],inhibition [5] [%],inhibition [6] [%],inhibition [7] [%],inhibition [8] [%],inhibition [9] [%],inhibition [10] [%],inhibition [11] [%],inhibition [12] [%],inhibition [13] [%],inhibition [14] [%],inhibition [15] [%],inhibition [16] [%],inhibition [17] [%],inhibition [18] [%],inhibition [19] [%],inhibition [20] [%]
COc1ccc(-c2ccc3c(NC(=O)C4CC4)n[nH]c3n2)cc1,2.95,0.3,-0.23,1.39,2.97,0.8,0.48,2.32,1.39,1.92,1.69,1.45,1.7,1.26,1.97,0.63,0.65,1.66,3.81,0.53
Fc1ccc(-c2ncn(C3CCNCC3)c2-c2ccnc(Oc3ccc(Oc4ccccc4)cc3)n2)cc1,4.82,1.22,2.19,1.9,3.54,2.63,12.4,5.08,8.65,4.63,5.64,5.21,7.01,4.81,7.25,3.21,4.62,2.43,3.21,2.39
